S2 tox: cell viability loss in ATXN counter-screen; 400,000 compounds, 0.49% hits; S2 cells (HEK-293 line with an ATXN2-luciferase reporter) viability, CellTiter-Fluor protease fluorescence, 24 h; AID 651635; Potency, µM (titrated, usually from 56.7 µM), actives largely listed as cytotoxic; note: nearly all actives have a fitted effect of over 40% in size
TGFb SMAD3 inh: TGF-b pathway inhibition | HepG2 CAGA-GFP TGF-b/SMAD3 reporter, GFP fluorescence, 18 h; TGF-beta stimulated, 500 pg/mL final | Potency, µM (highest dose often 46.1 µM), inactives show top-dose activity, negative = inhibition, most hits filed as inhibitors | 410,000 compounds, 1.2% hits; note: % is set by controls: 0 for no effect and ±100 for the full control effect; nearly all actives have a fitted effect of over 65% in size
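First, reporter cells (HEPG2 CAGA-GFP) rested 2 h at 37 degrees C. Next, compounds were pinned in and TGF-beta added to 500 pg/mL final. After 18 h, GFP was imaged per cell and summed per well.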
A549 tox: A549 cytotoxicity, counter-screen for Nrf2 inhibitors; 390,000 compounds, 0.16% hits; Potency, µM (doses to about 46 µM), without a hit: at the highest dose activity change, negative = cytotoxicity, usual class: inhibitors; A549 ARE-Fluc cells, CellTiter-Fluor viability, 18-24 h; AID 504648; note: % is set by controls: 0 for no effect and ±100 for the full control effect
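A549 ARE-Fluc cells in 5% FBS OPTI-MEM, 5000 cells/well, rested 2 h then exposed to compounds in concentration-response for 18-24 h at 37 °C. Viability by CellTiter-Fluor fluorescence (Ex 405/Em 525) after 30 min; luciferase luminescence (BugLite, 15 min, RT) read afterwards.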
HepG2 viability: HepG2 cytotoxicity, counter-screen for TGF-b inhibitors; HepG2 CAGA-GFP viability, ATP luminescence, 18 h; Potency, µM (doses to about 46.1 µM), for inactives: top-dose activity change, negative = cytotoxicity, hits mostly cytotoxic; 410,000 compounds, 0.76% hits
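CellTiter-Glo luminescence gave cytotoxicity after 18 hours at 37 degrees C. The cells were HepG2 CAGA-GFP in 1% FBS DMEM, stimulated with 500 pg/mL TGF-beta after compound addition. %Activity was normalised to no-cell wells (complete cell-killing) and DMSO (no toxicity), and curves were fitted and classified.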
Nrf2 block: Nrf2 pathway inhibition. 360,000 compounds, 2.1% hits. A549 ARE-Fluc reporter, luciferase luminescence, 18-24 h. AID 504444. Potency, µM (highest dose often 46 µM), without a hit: at the highest dose activity change, negative = inhibition, hits mostly inhibitors; note: % is set by controls: 0 for no effect and ±100 for the full control effect; nearly all actives have a fitted effect of over 60% in size
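Concentration-response testing used A549 ARE_Fluc cells at 5000 cells/well. Following an 18-24 h compound incubation, viability was read by fluorescence (Ex 405/Em 525) and luciferase output by luminescence.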
ATXN2 expr inh: inhibitors of ATXN2 expression; Potency, µM (series often up to 57 µM), without a hit: at the top dose activity change, negative = inhibition, usual class: inhibitors; AID 1745845; HEK-293 ATXN2-luciferase reporter, luminescence, 24 h; 360,000 compounds, 0.72% hits; note: % is set by controls: 0 for no effect and ±100 for the full control effect; nearly all actives have a fitted effect of over 55% in size
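qHTS (up to 57 uM final) was run with 24 h compound exposure of reporter cells at 37 °C. Each well was multiplexed: SteadyGlo luminescence measured ATXN2-luciferase expression after a fluorogenic Gly-Phe-AFC viability readout (25 uM final).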
Starred values were filed as active, the others as inactive; i = inactive; ? = inconclusive; / = no result shown; ! = not confirmed by another sample; [ ] = another dose, or the depositor's remark. Hits are enriched below; roughly 3.8% of the tested compounds scored in any of these assays. Calls come from the whole dose curve; as a rule, active = well fitted curve in the direction sought with a large enough effect; inconclusive = small, poorly fitted or top-dose-only effect, or another doubt; inactive = no such curve, though single readings can be large; an effect the other way counts as inactive or inconclusive. Potency is the fitted concentration of half-maximal effect.

SMILES | S2 tox | TGFb SMAD3 inh | A549 tox | HepG2 viability | Nrf2 block | ATXN2 expr inh
O=C(Nc1ccc(S(=O)(=O)N2CCOCC2)cc1)c1ccc(S(=O)(=O)N2CCOCC2)cc1 | i | 15.7% | 7.5% | -35.3% | ? | 2.5%
CCN(CC)Cc1cc(Nc2c3ccccc3nc3c4ccccc4n(C)c23)cc(CN(CC)CC)c1O | 31.6µM* | -30.1% | 16.4µM* | -56.8% | ? | 20µM*
O=C1C2C3C=CC(C3)C2C(=O)N1c1ccc(Cc2ccncc2)cc1 (stereo unspecified) | i | ? | -18.9% | -19.4% | ? | -1.0%
COc1ccc(OC)c(S(=O)(=O)N2CCN(c3ccccc3)CC2)c1 | / | -5.5% | 11.3% | -8.4% | -18.1% | 51.5%
O=C(Nc1ccc(Br)cc1)c1ccc(F)c(S(=O)(=O)N2CCc3ccccc32)c1 | / | 11.2µM* | ? | -34.4% | / | /
OC1CCC(Nc2ncnc3sccc23)CC1 (stereo unspecified) | i | -3.8% | 1.9% | -5.0% | 1.8% | 0.8%
COc1cccc(CNn2c(-c3cccc(C)c3)nc3ccccc3c2=O)c1 | i | ? | -1.6% | -32.3% | -15.6% | 0.9%
CCC(CC)C(=O)N(C)c1c(C)nc2c(OCc3ccc(F)c(F)c3)cccn12 | i | -12.3% | / | -31.0% | / | -14.7%
CC1CCc2nc(NC(=O)Cc3ccc(Cl)cc3)sc2C1 (stereo unspecified) | i | 15.8µM* | 4.8% | -47.1% | 8.2% | 16.4%
N#CC(C#N)=C(Nc1ccc(F)cc1)SCc1cccc(F)c1 | i | ? | ? | -42.0% | 4.61µM* | ?
CCCCCNc1nc(NCCCO)c(C#N)c2c1CN(C)CC2 | i | -1.9% | 13.5% | -3.6% | / | -6.1%
Cc1nnc(NC(=O)C2CCN(S(=O)(=O)c3cc([N+](=O)[O-])ccc3Cl)CC2)o1 | ? | -22.3% | 1.4% | -16.9% | -5.2% | -0.9%
N=c1n(CC(=O)c2ccc(Br)cc2)c2ccccc2n1Cc1ccccc1 | / | 15.8µM* | -12.5% | -98.9% | 7.6% | ?
CCCC(=O)NC(=S)Nc1ccc(N2CCN(C(=O)c3cccs3)CC2)cc1 | i | ? | -17.3% | -23.1% | 14.6µM* | ?
O=C(O)/C=C/C(=O)c1ccc2c(c1)CCc1ccccc1-2 | 7.08µM* | ? | ? | 11.2µM* | ? | 5.62µM*
O=C(Nc1cccc(S(=O)(=O)N2CCCC2)c1)c1ccco1 | i | -12.0% | 7.9% | -13.1% | -83.6% | /
CCOC(=O)N1CCN(C(=O)COc2ccc(S(=O)(=O)NCc3ccccc3)cc2)CC1 | / | -20.4% | -18.3% | -3.8% | 18.4µM* | /
CCOC(=O)c1ccc(NS(=O)(=O)c2ccc3c(c2)CCCN3C(C)=O)cc1 | i | -4.9% | -15.7% | -20.9% | ? | -4.9%
CCc1cccc(CC)c1NC(=S)Nc1cccc(Cl)c1Cl | i | ? | 12.8% | 17.8µM* | 16.3% | 0.5%
CCOC(=O)COc1ccc2ccccc2c1/C=C/[N+](=O)[O-] | 14.1µM* | 5.01µM* | ? | 5.62µM* | ? | ?
CCC(NC(=O)Nc1cc(OC)ccc1OC)c1c(-n2cccc2)sc2c1CCN(CC)C2 (stereo unspecified) | / | -24.4% | -11.0% | -35.7% | 23.8% | /
NC(Cc1ccc(C(F)(F)F)cc1)c1csc(Nc2ccc(C(=O)NCc3ccco3)cn2)n1 (stereo unspecified) | 22.4µM* | ? | / | 20µM* | / | 12.6µM*
Cc1cc(C)cc(NC(=O)CN2CCc3cc4c(cc3C2C)OCCCO4)c1 (stereo unspecified) | i | ? | -17.5% | -26.8% | 25.9µM* | -25.3%
Nc1nc(-c2ccco2)nn1C(=O)c1ccc(F)cc1 | i | 0.3% | 3.9% | 46.6% | 18.4µM* | 11.1%
C=CCNC1=C(Cl)C(=O)N(Cc2ccccc2)C1=O | i | 2.4% | 1.1% | -15.8% | -3.0% | 0.5%
SMILES | S2 tox | TGFb SMAD3 inh | A549 tox | HepG2 viability | Nrf2 block | ATXN2 expr inh
CCC1(c2ccccc2)NC(=O)N(CC(=O)NCc2ccc(C)cc2)C1=O (stereo unspecified) | i | 6.1% | 0.4% | 12.4% | -0.5% | -12.2%
CC(=O)n1cc(N(C(=O)CCl)c2ccc([N+](=O)[O-])cc2)c2ccccc21 | 28.2µM* | ? | -8.2% | 10µM* | -27.3% | ?
COc1ccccc1/C=C/C1(C(=O)NC2CCCC2)CC(=O)N1c1ccc(C)cc1 (stereo unspecified) | ? | ? | -24.7% | -13.5% | ? | ?
CCCCCCN1C[C@@H](n2cc(C3CC3)nn2)[C@H](O)C[C@@H]1c1ccc(OC)cc1 | 20µM* | ? | / | -7.1% | / | ?
CCC1CCCCN1C(=O)CSc1nnc(-c2c[nH]c3ccccc23)o1 (stereo unspecified) | i | 4.1% | 8.7% | -26.7% | -9.0% | 7.4%
Cc1ccc(NS(=O)(=O)c2ccc3c(c2)oc(=O)n3C)cc1C | i | 5.7% | 2.3% | -22.8% | -11.7% | -25.9%
CCOc1ccc(NC(=O)c2nc(S(=O)(=O)Cc3ccc(F)cc3)ncc2Cl)cc1 | / | 11.2µM* | / | -95.7% | / | /
Cc1ccccc1/C=N/Nc1ccnc2cc(Cl)ccc12 | / | 10µM* | ? | -103.0% | -22.1% | 22.4µM*
CCOc1ncc(F)c(=O)[nH]1 | i | / | / | / | / | -3.6%
COc1cccc(Nc2nc(C(N)C(C)C)cs2)n1 (stereo unspecified) | i | -5.8% | / | -17.6% | / | -6.1%
O=C(NNC(=S)Nc1cccc(C(F)(F)F)c1)c1cccc(Cl)c1 | ? | ? | -18.6% | -67.1% | ? | ?
O=S(=O)(c1ccccc1)N1CCN=C1SCc1ccc(Cl)c(Cl)c1 | i | 0.0% | 17.0% | 26.6% | -17.5% | -25.1%
O=C(NC(c1ccc(-c2ccccc2)cc1)c1cnccn1)C1CCN(CCCOc2ccccc2)CC1 (stereo unspecified) | 31.6µM* | ? | / | -97.4% | / | ?
Fc1ccc(-c2csc3[n+]2CCS3)cc1 | i | 6.3% | -21.7% | -10.8% | 16.4µM* | -3.9%
CN(c1ccc(OCC(=O)Nc2nc3ccccc3s2)cc1)S(=O)(=O)c1ccccc1 | i | -5.9% | -15.8% | -6.4% | ? | -5.0%
O=C(COc1ccc(Br)cc1CNCCc1ccccc1)NCc1ccccc1 | ? | ? | -15.3% | 12.6µM* | 15.0% | ?
Cc1cccc(C)c1NC(=O)Cn1nc(C)c2sc3ccccc3c2c1=O | i | 13.3% | 3.8% | 3.5% | 20.6µM* | 4.3%

Assay outcomes as filed in PubChem BioAssay.
